Read-out in experiment [1]: Interleukin-6 (IL6), IL6 (gene 3569)
As to the kind of experiment: BSK_CASM3C_IL6: BioMAP Diversity Plus: CASM3C Assay for Interleukin-6 (IL6) Biomarker Activity for (AID 2283040). The note with it: primary human coronary artery smooth muscle cells; actives raise or lower the signal.

Read-out in experiment [2]: Tissue plasminogen activator (tPA), PLAT (gene 5327)
As to the kind of experiment: BSK_BE3C_tPA: BioMAP Diversity Plus: BE3C Assay for Tissue plasminogen activator (tPA) Biomarker Activity (AID 2283041).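 Further: tPA level quantified by ELISA one day after compound addition.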 Particulars: primary human bronchial epithelial cells; actives raise or lower the signal. In a few lines:
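Primary human lung bronchial epithelial cultures receive test chemical; after 24 h, tPA is quantified by ELISA, and gain or loss of signal is fitted bidirectionally relative to DMSO baseline.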

Read-out in experiment [3]: Interleukin-8 (IL8), CXCL8 (gene 3576)
The experiment is described as follows: BSK_CASM3C_IL8: BioMAP Diversity Plus: CASM3C Assay for Interleukin-8 (IL8) Biomarker Activity (AID 2283042).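 Further: IL-8 protein level quantified by ELISA.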 The note with it: primary human coronary artery smooth muscle cells; actives raise or lower the signal.

Read-out in experiment [4]: Human Leukocyte Antigen - DR isotype (HLADR), HLA-DRA (gene 3122)
The experiment is described as follows: BSK_CASM3C_HLADR: BioMAP Diversity Plus: CASM3C Assay for Human Leukocyte Antigen - DR isotype (HLADR) Biomarker Activity (AID 2283043).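 Further: cell-surface HLA-DR protein level quantified by ELISA.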 The note with it: primary human coronary artery smooth muscle cells; actives raise or lower the signal.

Read-out in experiment [5]: Macrophage colony-stimulating factor (MCSF), CSF1 (gene 1435)
The experiment is described as follows: BSK_CASM3C_MCSF: BioMAP Diversity Plus: CASM3C Assay for Macrophage colony-stimulating factor (MCSF) Biomarker Activity (AID 2283044).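 Further: M-CSF protein amount quantified by ELISA after 24 h exposure.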 The note with it: primary human coronary artery smooth muscle cells; actives raise or lower the signal.

Read-out in experiment [6]: Low-density lipoprotein receptor (LDLR), LDLR (gene 3949)
As to the kind of experiment: BSK_CASM3C_LDLR: BioMAP Diversity Plus: CASM3C Assay for Low-density lipoprotein receptor (LDLR) Biomarker Activity (AID 2283045).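 Further: LDLR protein level on the cell surface quantified by ELISA.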 The note with it: primary human coronary artery smooth muscle cells; actives raise or lower the signal.

Read-out in experiment [7]: Monocyte Chemoattractant Protein-1 (MCP1), CCL2 (gene 6347)
As to the kind of experiment: BSK_CASM3C_MCP1: BioMAP Diversity Plus: CASM3C Assay for Monocyte Chemoattractant Protein-1 (MCP1) Biomarker Activity (AID 2283046).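 Further: MCP-1 level quantified by ELISA 24 h after dosing.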 Particulars: primary human coronary artery smooth muscle cells; actives raise or lower the signal.

The nature of experiment [8]: BSK_CASM3C_Proliferation: Cell Proliferation Assessment in the BioMAP Diversity Plus: CASM3C Assay (AID 2283047).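 Further: sulforhodamine B total protein stain as relative cell number at 560 nm; sub-confluent cells exposed 48 h before staining; fitted both ways against DMSO so gain or loss of cell number.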 The note with it: primary human coronary artery smooth muscle cells.
Read-out in experiment [9]: Monokine induced gamma interferon (MIG), CXCL9 (gene 4283)
The experiment is described as follows: BSK_CASM3C_MIG: BioMAP Diversity Plus: CASM3C Assay for Monokine induced gamma interferon (MIG) Biomarker Activity (AID 2283048).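 Further: MIG protein level measured by ELISA.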 The note with it: primary human coronary artery smooth muscle cells; actives raise or lower the signal.

Read-out in experiment [10]: serum amyloid A (SAA), SAA1 (gene 6288)
The experiment is described as follows: BSK_CASM3C_SAA: BioMAP Diversity Plus: CASM3C Assay for serum amyloid A (SAA) Biomarker Activity (AID 2283049).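 Further: SAA protein level quantified by ELISA.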 Particulars: primary human coronary artery smooth muscle cells; actives raise or lower the signal.

Activity calls are given as the source filed them. How the source made its calls: active means hit-call score of the fitted dose curve at least 0.9, where 1 is the maximum; inactive means score below 0.9.

Data on 17 molecules can be found in PubChem BioAssay (EPA / NIEHS).

As for `CSC1=N[C@@](C)(c2ccccc2)C(=O)N1Nc1ccccc1`, the result in experiment [1], in [2], in experiment [3], in experiment [4], in [5] and in experiment [6] was inactive. The result in experiment [7], in experiment [9] and in experiment [10] was inactive. The AC50 in [8] is 11.5 µM (active).
Take `CCOP(=S)(Oc1cnc(C(C)(C)C)nc1)OC(C)C` (stereo not given): the outcome in [1], in experiment [2], in experiment [3], in experiment [4], in experiment [5] and in experiment [6] was inactive. For the same molecule, the result in experiment [7], in [9] and in experiment [10] was inactive. In [8], the half-maximal activity concentration (AC50) is 32.2 µM (active).
Take `COP(=O)(OC)SCn1c(=O)oc2cc(Cl)cnc21`: the outcome in [1], in experiment [2], in experiment [3], in experiment [4], in experiment [6] and in experiment [10] was inactive. Also, the concentration at half-maximal activity (AC50) was 9.42 µM (active) in experiment [5], 20 µM (active) in experiment [7], 21.5 µM (active) in experiment [8] and 38.8 µM (active) in experiment [9].
Take `CC(COc1ccc(Oc2ccccc2)cc1)Oc1ccccn1` (stereo not given): the result in [1], in [2], in [3], in experiment [4], in experiment [5] and in experiment [6] was inactive. Moreover, the outcome in [7], in experiment [9] and in [10] was inactive. In addition, the AC50 in experiment [8] was 31.8 µM (active).
For `CCCCSP(=O)(SCCCC)SCCCC`, the outcome in experiment [1], in experiment [2], in experiment [3], in [4], in experiment [6] and in experiment [7] was inactive. For the same molecule, the outcome in experiment [9] and in experiment [10] was inactive. Also, the concentration at half-maximal activity (AC50) was 29.4 µM (active) in [5] and 36.8 µM (active) in experiment [8].
With `CCNc1nc(Cl)nc(NC(C)(C)C#N)n1`, the result in experiment [1], in [2], in [3], in experiment [5], in experiment [6] and in experiment [7] was inactive. In addition, the outcome in experiment [8], in experiment [9] and in [10] was inactive. Moreover, in [4], the AC50 is 9.89 µM (active).
For `CC(=NC#N)N(C)Cc1ccc(Cl)nc1`, the outcome in experiment [1], in [2], in experiment [3], in [4], in experiment [5] and in experiment [6] was inactive. Moreover, the outcome in experiment [7], in [8], in experiment [9] and in [10] was inactive.
On to `COc1ccc(C(=CC(=O)N2CCOCC2)c2ccc(Cl)cc2)cc1OC`, for which the outcome in [1], in [2], in experiment [3], in experiment [4], in experiment [6] and in experiment [8] was inactive. The result in experiment [9] and in experiment [10] was inactive. Further, the AC50 in [5] is 2.5 µM (active); in experiment [7], 6.65 µM (active).
For the molecule `N#CSCSC#N`, the concentration at half-maximal activity (AC50) in experiment [1] was 14.4 µM (active); in experiment [3], 16.1 µM (active); in experiment [4] it was 21.4 µM (active); in [5], 16.1 µM (active); in experiment [7], 20.5 µM (active); in experiment [8], 2.16 µM (active). In addition, the half-maximal activity concentration (AC50) is 14.1 µM (active) in [9] and 30.2 µM (active) in experiment [10]. In addition, the result in experiment [2] and in experiment [6] was inactive.
For `CCOC(=O)COc1cc(-c2nn(C)c(OC(F)F)c2Cl)c(F)cc1Cl`, the outcome in experiment [1], in experiment [2], in [3], in experiment [4], in [5] and in experiment [6] was inactive. Moreover, the result in [7], in experiment [8], in [9] and in [10] was inactive.
In the case of `CCCCOC(=O)c1ccccc1C(=O)O`, the outcome in experiment [1], in [2], in [3], in experiment [4], in experiment [5] and in [6] was inactive. Besides, the result in [7], in experiment [8], in experiment [9] and in [10] was inactive.
Regarding `CCCOc1nn(C(=O)NS(=O)(=O)c2ccccc2C(=O)OC)c(=O)n1C`, the outcome in experiment [1], in experiment [2], in experiment [3], in experiment [4], in [5] and in experiment [6] was inactive. Moreover, the outcome in experiment [7], in experiment [8], in [9] and in experiment [10] was inactive.
`CCC(=NOC/C=C/Cl)C1=C(O)CC(C2CCOCC2)CC1=O` (stereo not given): the outcome in experiment [1], in experiment [2], in [3], in experiment [4], in experiment [5] and in [6] was inactive. Also, the result in experiment [7], in experiment [8], in experiment [9] and in [10] was inactive.
For `CN(C)NC(=O)CCC(=O)O`, the outcome in [1], in [2], in experiment [3], in experiment [4], in experiment [5] and in experiment [6] was inactive. The result in experiment [7], in experiment [8], in experiment [9] and in experiment [10] was inactive.
`CCOP(=S)(OCC)OC(Cl)C(Cl)(Cl)Cl` (stereo not given): the AC50 is 20 µM (active) in experiment [1] and 37 µM (active) in experiment [8]. Moreover, the outcome in experiment [2], in experiment [3], in [4], in experiment [5], in experiment [6] and in [7] was inactive. Also, the outcome in [9] and in [10] was inactive.
As for `CC1=NNC(=O)N(/N=C/c2cccnc2)C1`, the outcome in [1], in [2], in [3], in experiment [4], in [5] and in experiment [6] was inactive. Further, the outcome in [7], in experiment [8], in [9] and in experiment [10] was inactive.
Regarding `C#CC(C)(C)NC(=O)c1cc(Cl)cc(Cl)c1`, the outcome in experiment [1], in [2], in experiment [3], in experiment [4], in [5] and in [6] was inactive. Further, the outcome in experiment [7], in [8], in experiment [9] and in experiment [10] was inactive.
